# From PubChem BioAssay (NCATS)
# Values joined by “and” are separate entries in the source; they are usually repeats but may differ in a detail not shown here. Identical values can stand only once. Results filed as inconclusive are left out. Values without a mark were called inactive. Active and inactive are the calls of the source. Calls come from the whole dose curve; as a rule, active = well fitted activation curve with a large enough effect; inconclusive = small, poorly fitted or top-dose-only effect; inactive = no such curve, though single readings can be large or run the other way.
# Molecular target: Cellular tumor antigen p53 (Homo sapiens) (UniProt P04637)
# Assay: Primary qHTS for small molecule compounds that upregulate eGFP-tagged delta133p53alpha (in N-terminal) cells. (AID 2060322); note: nearly all actives have a fitted effect of over 75% in size;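 for activation: series mostly up to about 56 µM; 0% = DMSO vehicle and 100% = reference activator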
# Settings: NCI-H358 eGFP-delta133p53alpha fluorescence, 24 h; activation: hits give high values
# Outline: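 NCI-H358 cells pre-induced 24 h with 10 ng/ml doxycycline to express N-terminal eGFP-delta133p53alpha, then dosed 24 h at 37C without doxycycline; fixed, Hoechst-stained, GFP intensity by laser scanning cytometry, normalized to DMSO (0%) and 57.5 uM 5-azacytidine (100%).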
# Potency is the fitted concentration of half-maximal effect.
# Cellular tumor antigen p53 (Homo sapiens), sequence (P04637 whole entry, looked up): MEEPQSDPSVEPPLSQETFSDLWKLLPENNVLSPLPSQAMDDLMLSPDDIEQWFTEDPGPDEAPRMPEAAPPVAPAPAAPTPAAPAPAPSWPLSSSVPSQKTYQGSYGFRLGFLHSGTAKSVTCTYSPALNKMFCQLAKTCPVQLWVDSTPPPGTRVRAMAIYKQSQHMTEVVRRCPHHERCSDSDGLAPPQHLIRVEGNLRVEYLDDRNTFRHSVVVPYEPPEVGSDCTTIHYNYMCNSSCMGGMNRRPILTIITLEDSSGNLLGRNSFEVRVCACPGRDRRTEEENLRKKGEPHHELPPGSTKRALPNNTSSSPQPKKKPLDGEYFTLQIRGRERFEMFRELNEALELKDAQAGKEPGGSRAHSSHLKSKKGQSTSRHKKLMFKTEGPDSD
SMILES,activation,Potency
COc1cc(-c2ccc(=O)[nH]n2)ccc1OC(F)F,2.51%,
Cc1cccc(C)c1NC(=O)c1ccc(N)cc1,-2.82%,
NS(=O)(=O)c1cc2c(cc1C(F)(F)F)NC(Cc1ccccc1)NS2(=O)=O (stereo not given),-6.69%,
Cc1nc(N)nc(N)c1-c1ccc(Cl)c(Cl)c1,2.82%,
O=C(NCN1CCOCC1)c1cnccn1,-15.3%,
O=C(O)COC(=O)Cc1ccccc1Nc1c(Cl)cccc1Cl,5.08%,
COc1ccc(O)cc1,1.69%,
COc1ccc([C@@H]2CC(=O)c3c(O)cc(O[C@@H]4O[C@H](CO[C@@H]5O[C@@H](C)[C@H](O)[C@@H](O)[C@@H]5O)[C@@H](O)[C@H](O)[C@@H]4O)cc3O2)cc1O,4.43% and 6.54%,
NS(=O)(=O)c1cc2c(cc1Cl)CN(C1CCCCC1)C2=O,20.9%,
COc1cccc2c1C(=O)c1c(O)c3c(c(O)c1C2=O)C[C@@](O)(C(=O)CO)C[C@H]3O[C@H]1C[C@H](N)[C@H](O)[C@H](C)O1,-35.6%,
COC1=C2C[C@@H](C)C[C@H](OC)[C@@H](O)[C@@H](C)C=C(C)[C@H](OC(N)=O)[C@@H](OC)C=CC=C(C)C(=O)NC(=CC1=O)C2=O,-17.1%,
CN(C)CCN(Cc1ccc(Cl)cc1)c1ccccn1,1.96%,
CN1[C@@H]2CC[C@H]1CC(OC(=O)C(O)c1ccccc1)C2 (stereo not given in full),5.08%,
O=C(C=Cc1cccnc1)NCCCCC1CCN(C(=O)c2ccccc2)CC1,8.39%,
CCCN(CCC)S(=O)(=O)c1ccc(C(=O)O)cc1,8.47%,
O=C(O)c1ccc(OCCN2CCCCC2)cc1,-14.1%,
CC(=O)Nc1c(I)cc(I)c(C(=O)O)c1I,-3.95%,
Cc1ccc(CCn2c3c(c4cc(Cl)ccc42)CN(C)CC3)cn1,-20.9%,
O=C(Cn1ccnc1[N+](=O)[O-])NCc1ccccc1,-10.9%,
N#CC(=C(N)Sc1ccccc1N)C(C#N)=C(N)Sc1ccccc1N,,17.2 µM (active)

SMILES,activation,Potency
CCC1NC(=O)c2cc(S(N)(=O)=O)c(Cl)cc2N1 (stereo not given),-21.8%,
CCN(CC)CCNC(=O)c1c(C)[nH]c(C=C2C(=O)Nc3ccc(F)cc32)c1C,,12.5 µM (active)
NS(=O)(=O)c1ccc(C(=O)O)cc1,-37.9%,
NC(=O)NS(=O)(=O)c1ccc(N)cc1,7.53%,
O=C(O)CCC(=O)Nc1ccc(S(=O)(=O)Nc2nccs2)cc1,-3.95%,
C=CC(=O)Nc1cccc(Nc2nc(NC3CCC(N(C)C)CC3)nc3c2ncn3C(C)C)c1 (stereo not given),,4.85 µM (active)
CC(C(=O)O)c1ccc(C(=O)c2ccccc2)s1 (stereo not given),0%,
Cc1nc2n(c(=O)c1CCN1CCC(c3noc4cc(F)ccc34)CC1)CCCC2,2.45% and 8.37%,
Nc1c2ccccc2nc2ccccc12,-7.34%,
COC(=O)c1cccnc1,-4.18%,
NC[C@H]1O[C@H](O[C@H]2[C@H](O[C@@H]3O[C@H](CO)[C@@H](O)[C@H]3O)C(O)[C@H](N)C[C@@H]2N)[C@H](N)[C@@H](O)[C@@H]1O (stereo not given in full),0%,
C/C(=C(\CCO)SS/C(CCO)=C(\C)N(C=O)Cc1cnc(C)nc1N)N(C=O)Cc1cnc(C)nc1N,-9.6%,
Nc1ccc([N+](=O)[O-])c(C(F)(F)F)c1,-10.7%,
Cn1cc(C=C2C(=O)Nc3cccnc32)c2ccccc21,,24.3 µM (active)
CN(N=O)C(=O)N[C@H]1C(O)OC(CO)[C@@H](O)[C@H]1O (stereo not given in full),25.8%,
C[C@H](CCC(=O)O)[C@H]1CC[C@H]2[C@H]3[C@@H](CC[C@]12C)[C@@]1(C)CC[C@@H](O)C[C@H]1C[C@@H]3O,-8.06%,
C=CC(=O)Nc1cc(NC(=O)c2ccc(C)c(NC(=O)c3ccno3)c2)cc(C(F)(F)F)c1,4.58%,
C[C@@H](O)[C@H](N)C(=O)O,-18.4%,
Cc1ccc(C(=O)C(=O)O)cc1C,-13%,
CC(C)OC(=O)CCCC=CC[C@@H]1[C@H](C=C[C@@H](O)COc2cccc(C(F)(F)F)c2)[C@H](O)C[C@@H]1O,-7.59%,
